From the supplement of paper PMC6718421

System: Caenorhabditis elegans N2 (wild type)
Assay: animals with crystals or spheres in anterior pharynx; higher = more object (crystal/sphere) accumulation
Details: 30 µM; 48 h; genotype: wild type N2; stage: L1 start
Method: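 Synchronized wild-type (N2) C. elegans L1 larvae (50 per well) were incubated in liquid NGM with E. coli HB101 and 30 uM of each wactive for 48 h. Live worms were scored by DIC and polarized-light microscopy for birefringent crystals or non-birefringent spheres in the anterior pharynx. At least 3 biological replicates were run with at least 20 worms each; the value is the mean % of animals carrying objects.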

Row | Compound | animals [%]
1 | Fc1ccc(N2CCN(Cc3cccc(Br)c3)CC2)cc1 [wact-30] | 0
2 | CCOc1ccc(/C=C/[N+](=O)[O-])cc1 [wact-385] | 0
